Measured values reported in the supplement of paper PMC12494721.
Counter-ions that a name gives are not always drawn.

What follows are compounds tested on Clostridium sporogenes DSM 1664 (assay: growth (OD595) fold change vs plate DMSO controls (fold change (ratio)); higher = more growth). Conditions: incubation time: 27 h, anaerobic, 37 °C.
Procedure, shortened: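 Growth is the fold change relative to the median of plate DMSO controls. Readings came from anaerobic mGAM cultures in 96-well plates grown for 27 h at 37 °C and read at 595 nm. They were blank-subtracted, corrected for compound background with 20 µM compound solutions in water, and converted to OD with a calibration factor of 5. Values are means of 2 biological replicates, and fold changes above 1.5 were set to NA.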

Row | Structure (SMILES) | growth
1 | Oc1c(Cl)cc(Cl)cc1Sc1cc(Cl)cc(Cl)c1O [Bithionol] (20 µM) | 0
2 | CO[C@@]1(NC(=O)C2SC(=C(C(N)=O)C(=O)O)S2)C(=O)N2C(C(=O)O)=C(CSc3nnnn3C)CS[C@@H]21 (some centres undefined) [Cefotetan] (20 µM) | 0
3 | N#CC(c1ccc(Cl)cc1)c1c(Cl)cc(-n2ncc(=O)[nH]c2=O)cc1Cl (centres undefined) [Diclazuril] (20 µM) | 0.806
4 | CN(C)CCCN1c2ccccc2Sc2ccc(C(F)(F)F)cc21 [Triflupromazine hydrochloride] (20 µM) | 1.08
5 | CCC(=O)OCC(=O)[C@@]1(OC(=O)CC)[C@@H](C)C[C@H]2[C@@H]3CCC4=CC(=O)C=C[C@]4(C)[C@@]3(Cl)[C@@H](O)C[C@@]21C [Beclomethasone dipropionate] (20 µM) | 1.19
6 | O=C1CN(/N=C/c2ccc(-c3ccc([N+](=O)[O-])cc3)o2)C(=O)N1 [Dantrolene sodium salt] (20 µM) | 1.04
7 | CC(C)(C(=O)O)c1ccc(C(O)CCCN2CCC(C(O)(c3ccccc3)c3ccccc3)CC2)cc1 (centres undefined) [Fexofenadine hydrochloride] (20 µM) | 1.1
8 | C[C@H]1[C@@H](O)O[C@@H]2O[C@@]3(C)CC[C@H]4[C@H](C)CC[C@@H]1[C@@]24OO3 [Artenimol] (20 µM) | 1.03
9 | CC(C)(C)NC[C@H](O)COc1ccccc1C1CCCC1 [Penbutolol sulfate] (20 µM) | 0.971
10 | Cc1ccc(-c2ncc(Cl)cc2-c2ccc(S(C)(=O)=O)cc2)cn1 [Etoricoxib] (20 µM) | 1.04
11 | Clc1ccc(CO/N=C(\Cn2ccnc2)c2ccc(Cl)cc2Cl)c(Cl)c1 [Oxiconazole nitrate] (20 µM) | 0.912
12 | NCc1ccc(S(N)(=O)=O)cc1 [Mafenide hydrochloride] (20 µM) | 1.13
13 | c1ccc(-c2ccc(C(c3ccccc3)n3ccnc3)cc2)cc1 (centres undefined) [Bifonazole] (20 µM) | 1.27
14 | OC[C@H]1O[C@@H](O[C@H]2[C@H](O)[C@@H](O)[C@H](O)O[C@@H]2CO)[C@H](O)[C@@H](O)[C@H]1O [Lactose] (50 µM) | 0.993
15 | CC(CNC1CCCCC1)OC(=O)c1ccccc1 (centres undefined) [Hexylcaine hydrochloride] (20 µM) | 1
16 | CN(C)CCc1c[nH]c2ccc(Cn3cncn3)cc12 [Rizatriptan benzoate] (20 µM) | 0.987
17 | CC[N+]1(CC)CCC(=C(c2ccccc2)c2ccccc2)C1C (centres undefined) [Prifinium Bromide] (20 µM) | 1.1
18 | COc1ccc(C(=O)c2ccc(C)cc2)c(O)c1 [Mexenone] (20 µM) | 0.644
19 | CC(C)NCC(O)COc1ccc(CCOCC2CC2)cc1 (centres undefined) [Betaxolol hydrochloride] (20 µM) | 1.11
20 | COc1cc(N)cn[n+]1-c1ccccc1 [Amezinium metilsulfate] (20 µM) | 1.05

Row | Structure (SMILES) | growth
21 | C[C@H](NCc1ccc(OCc2cccc(F)c2)cc1)C(N)=O [Safinamide] (20 µM) | 0.894
22 | CC#C[C@]1(O)CC[C@H]2[C@@H]3CCC4=CC(=O)CCC4=C3[C@@H](c3ccc(N(C)C)cc3)C[C@@]21C [Mifepristone] (20 µM) | 1.19
23 | O=C1CCC(N2C(=O)c3ccccc3C2=O)C(=O)N1 (centres undefined) [Thalidomide] (20 µM) | 1.13
24 | CCCC(=O)Nc1ncnc2c1ncn2[C@@H]1O[C@@H]2COP(=O)(O)O[C@H]2[C@H]1OC(=O)CCC [Bucladesine sodium salt] (20 µM) | 0.934
25 | CCOC(=O)C1=C[C@@H](OC(CC)CC)[C@H](NC(C)=O)[C@@H](N)C1 [Oseltamivir phosphate] (20 µM) | 0.866
26 | Brc1c(NC2=NCCN2)ccc2nccnc12 [Brimonidine L-tartrate] (20 µM) | 0.988
27 | CC(C)(C)NC[C@H](O)COc1nsnc1N1CCOCC1 [Timolol maleate salt] (20 µM) | 1
28 | O=C(CCCN1CCC(O)(c2ccc(Cl)cc2)CC1)c1ccc(F)cc1 [Haloperidol] (20 µM) | 0.929
29 | OC[C@@H](O)[C@H](O)[C@@H](O)CO [Xylitol] (50 µM) | 1
30 | Cc1cnc(C(=O)NCCc2ccc(S(=O)(=O)NC(=O)NC3CCCCC3)cc2)cn1 [Glipizide] (20 µM) | 1.11
31 | Fc1ccc([C@@H]2CCNC[C@H]2COc2ccc3c(c2)OCO3)cc1 [Paroxetine hydrochloride] (20 µM) | 1.01
32 | Nc1nnc(-c2cccc(Cl)c2Cl)c(N)n1 [Lamotrigine] (20 µM) | 0.937
33 | Oc1c(Cl)cc(Cl)c(Cl)c1Cc1c(O)c(Cl)cc(Cl)c1Cl (20 µM) | 0
34 | Cc1c(Nc2ncccc2C(=O)O)cccc1C(F)(F)F [Flunixin meglumine] (20 µM) | 0.944
35 | COc1c(O)cc2c(c1O)[C@@H]1O[C@H](CO)[C@@H](O)[C@H](O)[C@H]1OC2=O [Bergenin] (20 µM) | 0.966
36 | Nc1c(CC(=O)O)cccc1C(=O)c1ccc(Br)cc1 [Bromfenac] (20 µM) | 1.21
37 | CNC[C@H](O)[C@@H](O)[C@H](O)[C@H](O)CO [Meglumine] (20 µM) | 0.956
38 | O=C(Nc1ccc([N+](=O)[O-])cc1Cl)c1cc(Cl)ccc1O [Niclosamide] (20 µM) | 0.924
39 | CN1CCN2c3ncccc3Cc3ccccc3C2C1 (centres undefined) [Mirtazapine] (20 µM) | 1.09
